About 83,000 compounds went through this panel and 20% of them were active in at least one assay; those are over-represented in the sample as a whole.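 Activity criterion: percent growth below 10, measured after cells in 96-well plates were exposed to a single compound concentration for 48 hours.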 Unmarked numbers belong to inactive results. Activity calls are given as the source filed them.

For one experiment, the system named is HOP-92 NSCLC. The experiment can be described thus: NCI-60 one-dose screen, 48 h (100 = growth as untreated, 0 = no growth, -100 = all killed). To be noted: 10 µM unless noted.
Consider `CCOC(=O)c1c(Cl)c2c(n1Cc1ccccc1)-c1oncc1CCC2`, for which the growth is 84.7%.

As to `COc1cc([C@@H]2NC(=O)NC(C)=C2C(=O)Nc2nc(-c3ccc(Cl)cc3)cs2)ccc1O`, the growth was 103%. Take `N#C/C(=C\c1c(-c2ccccc2)[nH]c2ccccc12)C(=O)c1ccccc1`: the growth was 77.5%. On the same count and under the same terms, next, `CCN(CC)c1cc(C)c2cc(NC(=O)c3cccc(OC)c3)ccc2n1`: 29.1%. Take `COc1nc2c(c(=O)n1C)N=C1c3ccccc3C(=O)C1C(c1ccccc1)N2` (stereo not given): the growth was 89.2%.

With `CCOc1ccccc1CN1CCc2nc3cc(C(C)(C)C)[nH]n3c(=O)c2C1`, the growth is 112%. For the compound `COc1ccc(-n2c(C(O)c3ccccc3)n[nH]c2=S)cc1` (stereo not given), the growth is 83.6%.

As for `CC(=O)n1cc(-c2c[nH]c3ccccc23)c(-c2ccc(Cl)cc2)n1`, the growth was 79.7%. `N#CC(C#N)=Cc1c(-c2ccccc2)[nH]c2ccccc12`: the growth is 45.1%. As for `Nc1ccc(C2c3ccccc3Oc3ccccc32)cc1`, the growth is 93.4%. For `COc1cc(C#N)cc2[nH]c(=O)oc12`, the growth was 95.5%.

In another experiment the test system is NCI-H522 lung. The experiment is described as above. Conditions: 10 µM unless noted.
With `OC(c1ccccc1)c1nnc(SCc2ccccc2)n1Cc1ccccc1` (stereo not given), the growth was 86.6%. As for `COc1ccc(/C=C2\SC(=Nc3ccccc3)NC2=O)cc1`, the growth was -85.6% (active). Regarding `COc1ccc(-n2c(C(O)c3ccccc3)nn(CN3CCOCC3)c2=S)cc1` (stereo not given), the growth was 89.9%. Consider `CN(O)c1nc(N(C)O)nc(N2CCOCC2)n1`, for which the growth was 31.4%.

For `O=C(NC(=S)Nc1cccc(NC(=S)NC(=O)c2ccccc2)c1)c1ccccc1`, the growth is -9.46% (active).

For the compound `Cn1c2c(c(=O)[nH]c1=O)NC1=C(C(=O)c3ccccc31)C1(C=C(O)c3ccccc31)N2` (stereo not given), the growth is 99.9%.

With `Nc1nc(Nc2cccc(F)c2)nc2ccccc12`, the growth was 51.5%. For `COc1cc(OC)cc(N2C(=O)N(Cc3ccc(C(C)(C)C)cc3)c3ccccc3S2(=O)=O)c1`, the growth was 76.9%. Regarding `CC/C=C\C[C@H](O)C/C=C1/C(=O)C=C[C@@H]1C/C=C\CCCC(=O)OCCS(=O)(=O)c1ccccc1`, the growth is -7.61% (active).

Regarding `COc1ccc(C2Nc3ncnc(N)c3N=C3c4ccccc4C(=O)C32)cc1` (stereo not given), the growth was 101%. On the same count and under the same terms, the same measure for `O=CCCCC(O)C=O` (stereo not given): 107%; for `COC(=O)/C(=C\c1c(-c2ccccc2)[nH]c2ccccc12)S(C)(=O)=O`: 47.1%. Consider `COc1ccc(-c2nsc3c2NC(=O)CC3c2ccsc2)cc1` (stereo not given), for which the growth is 11.6%.

On to `FC(F)(F)c1cccc(Nc2nc(-c3ccccc3)nc3ncccc23)c1`, for which the growth is 72.8%.

Take `COC(=O)/C(=C\c1c(C)[nH]c2ccccc12)S(=O)(=O)c1ccccc1`: the growth is 31.9%. The same measure, in the same setting: the same measure for `O=Nc1c(O)ccc2ccccc12.O=Nc1c(O)ccc2ccccc12.O=Nc1c([O-])ccc2ccccc12.[Fe+3]`: 103%; for `COc1cccc(C(=O)Cn2cc(/C=C(\C#N)S(=O)(=O)c3ccccc3)c3ccccc32)c1`: 88%. With `CC(=O)O[C@@H]1/C=C/C(=O)N[C@@H](C)CCC/C=C/[C@@H]2CCC[C@H]21`, the growth was 37.9%. Turning to `CC(C)(C)c1ccc(C2CC(=O)C3=C(C2)Nc2ccccc2N(C(=O)c2ccccc2Cl)C3c2ccc(F)cc2)cc1` (stereo not given), the growth was 14.7%.

As to `O=C1/C=C/[C@@H](O)[C@@H]2C[C@@H](O)C[C@H]2/C=C/CCCCO1`, the growth was 19.4%.

As to `CN1CCN(c2nc(Nc3ccc(O)cc3)nc3ccccc23)CC1`, the growth was 37.5%. The same measure, in the same setting: next, `O=C(NN1C(=O)CSC1c1ccc(Cl)cc1)c1[nH]c2ccc(F)cc2c1-c1ccccc1` (stereo not given): 74.4%; `CSc1nc2c(c(=O)n1C)N=C1c3ccccc3C(=O)C1C(c1ccccc1)N2` (stereo not given): 103%; `CCCC(=O)CC(C)=O.CCCC(=O)CC(C)=O.[Cu]`: 91%. The same measure, in the same setting: next, `N#C/C(=C\c1c(-c2ccccc2)[nH]c2ccccc12)S(=O)(=O)c1ccccc1`: 54.9%; `O=C(Nc1ccc(Cl)cc1)c1cc2ccccc2cc1OP(=O)(O)O`: 3.47% (active); `COc1ccc(/C=C2\N=C(c3ccccc3)N(c3ccc(-c4nc5ccc(C)cc5s4)cc3)C2=O)cc1`: 67.1%. For the compound `CSc1nc2c(c(=O)[nH]1)N=C1c3ccccc3C(=O)C1C(c1ccccc1)N2` (stereo not given), the growth was 82.2%. Regarding `CCOC(=O)c1c(Cl)c2c(n1Cc1ccccc1)-c1oncc1CCC2`, the growth is 35.7%. As to `COc1cc([C@@H]2NC(=O)NC(C)=C2C(=O)Nc2nc(-c3ccc(Cl)cc3)cs2)ccc1O`, the growth is 84%.

As for `N#C/C(=C\c1c(-c2ccccc2)[nH]c2ccccc12)C(=O)c1ccccc1`, the growth was 57.1%. In the case of `CCN(CC)c1cc(C)c2cc(NC(=O)c3cccc(OC)c3)ccc2n1`, the growth is 93.4%. The same measure, in the same setting: the same measure for `COc1nc2c(c(=O)n1C)N=C1c3ccccc3C(=O)C1C(c1ccccc1)N2` (stereo not given): 102%.

In the case of `CCOc1ccccc1CN1CCc2nc3cc(C(C)(C)C)[nH]n3c(=O)c2C1`, the growth was 77.1%. In the case of `COc1ccc(-n2c(C(O)c3ccccc3)n[nH]c2=S)cc1` (stereo not given), the growth was 89.7%. On the same count and under the same terms, the same measure for `CC(=O)n1cc(-c2c[nH]c3ccccc23)c(-c2ccc(Cl)cc2)n1`: 74.8%; for `N#CC(C#N)=Cc1c(-c2ccccc2)[nH]c2ccccc12`: 50.2%.

With `Nc1ccc(C2c3ccccc3Oc3ccccc32)cc1`, the growth is 89.4%. Turning to `COc1cc(C#N)cc2[nH]c(=O)oc12`, the growth is 103%.
